The values that follow come from PubChem BioAssay (NCATS).

Unmarked numbers belong to inactive results. Inconclusive results are not listed. The source made the active and inactive calls. Unless noted, the call rests on the fitted dose curve; in most records, active means well fitted curve in either direction with a large enough effect (not every such curve was filed as active); inconclusive means small, poorly fitted or top-dose-only effect, or another doubt; inactive means flat fitted curve, though single readings scatter. Some results are limits rather than exact numbers.

Assay [1] addresses Lysosomal acid glucosylceramidase (Homo sapiens) (UniProt P04062). Kind of assay: Glucocerebrosidase-p2 (AID 348; in the data active means potency below about 10 µM; further: potency means the concentration at half of the fitted maximal effect). Conditions: purified GBA, blue fluorogenic substrate, 40 min. A digest of the protocol: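 Normal human glucocerebrosidase (0.2 nM) with blue fluorogenic substrate (80 uM final) in citrate/phosphate pH 5.9 with 10mM sodium taurocholate, 0.01% tween-20; 40 min RT, NaOH/glycine stop; fluorescence Ex 365/Em 440; AC50 from a titration from 0.6 nM upwards.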

The nature of assay [2]: AP1 Signaling Pathway (AID 357).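 Further: ME-180 reporter cells stimulated with EGF at its EC50 level; on the % scale 0 is the no-effect control and ±100 the full control effect.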 Conditions: ME-180 AP-1-bla reporter, EGF-induced, beta-lactamase ratio, 5 h; at 7.69 µM (top of the series) unless noted. A digest of the protocol: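 First, ME-180 AP-1-bla cells were cultured overnight at 37 °C in low-serum Opti-MEM. Next, titrated compounds with EC50 EGF were incubated 5 hours. Finally, CCF4 was added for 2.5 hours and the 460/530 nm ratio recorded.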

Assay [3] has as its target Cytochrome P450 1A2 (Homo sapiens) (UniProt P05177). Kind of assay: p450-cyp1a2 (AID 410; calls by dose curve; further: potency means the concentration at half of the fitted maximal effect;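 on activity change, negative = inhibition: -100% = full effect of reference inhibitor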). Conditions: recombinant CYP1A2, luciferin-ME demethylation, luminescence; series mostly up to 11.4 µM. Put shortly:
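Read-out is luminescence from luciferin produced by CYP1A2 demethylation of Luciferin-ME (100uM, at Km). Detection reagent stopped the 60 min NADPH-dependent reaction; signals were normalized to 57 uM furafylline.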

The nature of assay [4]: NFAT Signaling Pathway (AID 444).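 Further: carbachol stimulus at about its EC50 of 1 µM final; on the % scale 0 is the no-effect control and ±100 the full control effect.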 Conditions: Jurkat NFAT-bla M1, carbachol, beta-lactamase ratio, 5 h; at 7.69 µM (top of the series) unless noted. A digest of the protocol:
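Jurkat cells with NFAT-driven β-lactamase reporter and co-expressed M1 receptor, stimulated with carbachol (final 1 uM, ~EC50), compound titration, 5 h at 37 °C. CCF4 loaded 1 h at RT; 460/530 nm ratio gave %activity and AC50.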

A short description of assay [5]: Stat Signaling Pathway (AID 446).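 Further: ME-180 cervical cancer cells given 40 pM IL-6 alongside compound; SIE-controlled beta-lactamase reporter measured as 460/530 nm FRET emission ratio; on the % scale 0 is the no-effect control and ±100 the full control effect.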 Conditions: ME-180 (cervical carcinoma) SIE beta-lactamase reporter, IL-6 stimulated, 5 h; at 7.69 µM (top of the series) unless noted. Put shortly:
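Emission at 460 and 530 nm (excitation 405 nm) reports SIE-controlled beta-lactamase in ME-180 cells. Cells received compound with 40 pM IL-6 for 5 hrs at 37 C; data scaled between 300 pM IL-6 and 125 nM JAK-inhibitor controls.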

Assay [6] concerns the target Glucocorticoid receptor (Homo sapiens) (UniProt P04150). The experiment in a line: GR-GFP Redistribution (AID 450;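 active means compounds whose dose series gives a full or clear partial fitted curve of increased nuclear translocation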; further: potency means the concentration at half of the fitted maximal effect). The note with it: U2OS GR-GFP nuclear translocation, laser cytometry, 2 h.
Assay [7] shares this target. The experiment in a line: GR-EFC Redistribution (AID 451; calls by dose curve; further: potency means the concentration at half of the fitted maximal effect). Conditions: CHO-K1 GR-EFC translocation, beta-gal luminescence, 2 h. Put shortly:
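CHO-K1 cells expressing nuclear EA and GR-ED fragments of b-gal; compounds titrated up to 46 uM final, 2 h at 37 C. GR nuclear translocation read as complemented b-gal luminescence after 1 h RT detection.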

The target of assay [8] is Mitogen-activated protein kinase 10 (Mus musculus) (UniProt Q61831). Kind of assay: JNK3 AlphaScreen Assay (AID 530).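 Further: kinase came from lysate of stimulated human HepG2 cells; signal reports phosphorylation of biotinylated GST-cJun 1-79 at Ser73 with 10 µM ATP; on the % scale 0 is the no-effect control and ±100 the full control effect.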 Conditions: JNK3 lysate, c-Jun phosphorylation; series mostly up to 11.4 µM. Put shortly:
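HepG2 lysate (IL-1b/TNFa pre-activated) + biotin-GST-cJun 1-79 + anti-pSer73 cJun; cpd titration, 15 min RT; ATP 10 uM start; Tris pH 7.6, MgCl2, DTT, vanadate; beads in EDTA buffer; AlphaScreen.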
A general note: Bead proximity is the source of the signal in Alpha formats.

In assay [9] the target is 3',5'-cyclic-AMP phosphodiesterase 4B (Homo sapiens) (UniProt Q07343). The experiment in a line: qHTS Assay for Inhibitors of PDE-IV (AID 607; active means well fitted activation curve with a large enough effect in the main read-out, with a control signal flat, not every such curve was filed as active; further: % of control where 0% means no effect). The note with it: HEK293 ACTOne CNG channel cells, membrane potential fluorescence; series mostly up to 22.9 µM. A digest of the protocol:
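The readout is membrane depolarisation from a cAMP-sensing CNG channel, detected with a potential dye at ex 535/em 590. Cells were HEK293-derived (endogenous PDE-IV) at 1000 cells/well, titrated up to 22.9 uM final.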
For orientation: In qHTS, concentration-response curves come from the screen itself.

Sequence of Lysosomal acid glucosylceramidase (Homo sapiens) (P04062 whole entry, looked up): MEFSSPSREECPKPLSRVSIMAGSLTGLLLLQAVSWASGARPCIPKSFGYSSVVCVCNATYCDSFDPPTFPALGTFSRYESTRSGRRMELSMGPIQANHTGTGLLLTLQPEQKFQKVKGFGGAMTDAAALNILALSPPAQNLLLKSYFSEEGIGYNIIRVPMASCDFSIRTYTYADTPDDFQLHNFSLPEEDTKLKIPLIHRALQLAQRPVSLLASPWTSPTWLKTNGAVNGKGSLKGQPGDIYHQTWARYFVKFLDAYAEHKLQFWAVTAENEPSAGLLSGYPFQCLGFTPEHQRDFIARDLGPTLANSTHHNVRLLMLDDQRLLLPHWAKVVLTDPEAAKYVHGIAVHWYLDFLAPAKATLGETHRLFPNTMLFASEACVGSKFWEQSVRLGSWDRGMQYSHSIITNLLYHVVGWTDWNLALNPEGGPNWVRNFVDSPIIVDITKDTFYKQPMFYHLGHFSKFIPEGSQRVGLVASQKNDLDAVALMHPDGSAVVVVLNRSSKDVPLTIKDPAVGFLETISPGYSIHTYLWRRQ
Sequence of Cytochrome P450 1A2 (Homo sapiens) (P05177 whole entry, looked up): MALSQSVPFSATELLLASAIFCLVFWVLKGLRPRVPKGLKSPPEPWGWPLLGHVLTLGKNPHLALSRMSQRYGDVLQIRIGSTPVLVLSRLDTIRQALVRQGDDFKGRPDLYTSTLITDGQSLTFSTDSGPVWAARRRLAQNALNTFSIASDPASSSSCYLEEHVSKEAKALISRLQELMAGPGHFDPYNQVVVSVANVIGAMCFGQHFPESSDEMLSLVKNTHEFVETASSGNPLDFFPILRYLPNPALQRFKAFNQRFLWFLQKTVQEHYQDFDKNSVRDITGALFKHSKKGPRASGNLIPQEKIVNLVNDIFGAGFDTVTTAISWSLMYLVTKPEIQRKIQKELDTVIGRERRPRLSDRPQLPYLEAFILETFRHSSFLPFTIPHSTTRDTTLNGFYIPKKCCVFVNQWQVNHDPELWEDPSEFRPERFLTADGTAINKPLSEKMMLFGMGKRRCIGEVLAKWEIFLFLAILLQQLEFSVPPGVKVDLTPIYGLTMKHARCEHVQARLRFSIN
Sequence of Glucocorticoid receptor (Homo sapiens) (P04150 whole entry, looked up): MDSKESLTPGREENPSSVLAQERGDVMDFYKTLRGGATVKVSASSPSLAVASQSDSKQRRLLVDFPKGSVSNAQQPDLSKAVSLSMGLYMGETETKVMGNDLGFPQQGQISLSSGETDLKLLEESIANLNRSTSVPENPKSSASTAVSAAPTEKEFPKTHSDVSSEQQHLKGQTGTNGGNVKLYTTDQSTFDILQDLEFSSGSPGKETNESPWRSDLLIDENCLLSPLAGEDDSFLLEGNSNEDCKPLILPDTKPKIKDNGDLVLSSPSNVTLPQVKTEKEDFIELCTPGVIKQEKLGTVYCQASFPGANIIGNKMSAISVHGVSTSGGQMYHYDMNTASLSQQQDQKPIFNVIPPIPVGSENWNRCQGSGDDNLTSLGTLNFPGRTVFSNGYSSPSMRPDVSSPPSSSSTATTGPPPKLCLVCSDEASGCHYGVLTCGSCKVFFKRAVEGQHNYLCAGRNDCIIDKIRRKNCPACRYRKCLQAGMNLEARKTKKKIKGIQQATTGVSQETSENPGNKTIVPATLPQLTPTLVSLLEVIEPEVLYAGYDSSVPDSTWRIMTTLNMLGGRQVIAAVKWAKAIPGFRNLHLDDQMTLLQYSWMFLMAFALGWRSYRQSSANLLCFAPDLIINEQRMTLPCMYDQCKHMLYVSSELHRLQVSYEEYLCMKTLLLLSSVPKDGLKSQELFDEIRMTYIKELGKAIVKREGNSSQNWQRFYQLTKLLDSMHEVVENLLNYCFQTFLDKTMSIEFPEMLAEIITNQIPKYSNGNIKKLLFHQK
Sequence of 3',5'-cyclic-AMP phosphodiesterase 4B (Homo sapiens) (Q07343 whole entry, looked up): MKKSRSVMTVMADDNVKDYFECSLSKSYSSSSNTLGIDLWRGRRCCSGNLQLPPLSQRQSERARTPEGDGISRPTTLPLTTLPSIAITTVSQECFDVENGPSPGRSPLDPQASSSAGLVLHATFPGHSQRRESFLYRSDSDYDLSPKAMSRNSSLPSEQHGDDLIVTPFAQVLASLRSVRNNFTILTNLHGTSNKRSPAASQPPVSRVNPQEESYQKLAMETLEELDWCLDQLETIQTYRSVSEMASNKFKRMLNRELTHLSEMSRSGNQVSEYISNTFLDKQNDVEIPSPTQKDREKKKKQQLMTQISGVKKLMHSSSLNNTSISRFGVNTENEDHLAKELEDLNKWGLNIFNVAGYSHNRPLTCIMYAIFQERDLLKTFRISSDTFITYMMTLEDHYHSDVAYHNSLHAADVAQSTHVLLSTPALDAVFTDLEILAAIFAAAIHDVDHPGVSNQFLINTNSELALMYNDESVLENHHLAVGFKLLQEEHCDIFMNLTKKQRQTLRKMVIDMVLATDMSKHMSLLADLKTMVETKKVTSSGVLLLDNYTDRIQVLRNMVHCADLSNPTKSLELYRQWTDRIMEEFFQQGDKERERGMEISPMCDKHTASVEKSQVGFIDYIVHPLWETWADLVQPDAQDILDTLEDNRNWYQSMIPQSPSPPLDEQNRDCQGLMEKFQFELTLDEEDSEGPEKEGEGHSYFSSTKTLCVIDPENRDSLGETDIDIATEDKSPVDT

Turning to `C[C@]12CCC3c4ccc(OCC(=O)O)cc4CCC3C1CCC2=O` (stereo partly specified), the Potency in assay [1] is above 11.4 µM; in assay [6], above 46 µM; in assay [7], above 9.22 µM. For the same molecule, the activity change, negative = inhibition is 6.42% in assay [2], 0.7% [at 2.29 µM] in assay [3] and -1.29% in assay [4]. The activity, negative = inhibition in assay [5] was 9.48%. The Potency entry in assay [8] and in assay [9] was “inactive” each time.
In the case of `O=C(Nc1nn[nH]n1)c1nc(-c2ccccc2)cc(=O)[nH]1`, the Potency in assay [1] was above 11.4 µM; in [3], 3.98 µM (active); in assay [6] it was above 46 µM; in [7] it was above 9.22 µM. In addition, the activity change, negative = inhibition in assay [2] is 2.85%; in assay [4] it was 0.574%. For the same molecule, the activity, negative = inhibition in assay [5] was -4.08%. The Potency entry in assay [8] and in assay [9] was “inactive” each time.
On to `CCON=C1C(C)(C)C(C)(C)C(C)(C)C1(C)C`, for which the Potency in assay [1] is above 11.4 µM; in [6] it was above 46 µM; in [7], above 9.22 µM. Further, the activity change, negative = inhibition was 1.12% in [2] and 6.28% in assay [4]. The Potency result in assay [3], in assay [8] and in assay [9] was “inactive” in each case. Moreover, in [5], the activity, negative = inhibition is -3.9%.
For `C[C@@H]1C[C@H](C)CN(S(=O)(=O)c2cc(Cl)c(Oc3ccc([N+](=O)[O-])cc3Cl)c(Cl)c2)C1`, the values for the Potency in assay [1], in assay [6] and in [7] were above 11.4 µM, above 46 µM and above 9.22 µM, respectively. Moreover, the activity change, negative = inhibition is 16.4% in assay [2] and -22.6% in [4]. In addition, the Potency entry in assay [3], in assay [8] and in assay [9] was “inactive” each time. Also, in assay [5], the activity, negative = inhibition is 20.1%.
For the molecule `C[C@H](CCC(=O)O)[C@H]1CC[C@]2(C)[C@@H]3C(=O)C[C@H]4C(C)(C)[C@@H](O)CC[C@]4(C)[C@H]3C(=O)C[C@@]12C`, the Potency is above 11.4 µM in assay [1], above 46 µM in assay [6] and above 9.22 µM in assay [7]. The activity change, negative = inhibition in assay [2] was 4.2%; in [4] it was 21.4%. Moreover, the Potency entry in assay [3], in assay [8] and in assay [9] was “inactive” throughout. In assay [5], the activity, negative = inhibition was 8.37%.
As to `Cc1ccc(S(=O)(=O)NC(=O)Nc2ncn[nH]2)cc1`, the Potency is above 11.4 µM in [1], above 46 µM in [6] and above 9.22 µM in assay [7]. Besides, the activity change, negative = inhibition in assay [2] was 3.19%; in assay [3] it was -21.5% [at 2.29 µM]; in assay [4], 13%. The activity, negative = inhibition in [5] was 0.243%. Moreover, the Potency result in assay [8] and in assay [9] was “inactive” in each case.
Turning to `Nc1ncnc2c1ncn2[C@H]1O[C@@H](C(=O)OCCO)[C@@H](O)[C@H]1O`, the Potency in assay [1] was above 11.4 µM; in [6], above 46 µM; in assay [7], above 9.22 µM. Moreover, the activity change, negative = inhibition in assay [2] was 1.75%; in [4], 21.4%. Besides, the Potency result in assay [3], in assay [8] and in assay [9] was “inactive” throughout. The activity, negative = inhibition in [5] was 25.7%.
Regarding `Nc1nc(N)nc(CCCc2nc(N)nc(N)n2)n1`, the results for the Potency in assay [1], in assay [6] and in assay [7] were above 11.4 µM, above 46 µM and above 9.22 µM, respectively. For the same molecule, the activity change, negative = inhibition in [2] is -5.42%; in assay [4] it was 6.45%. The Potency result in [3], in assay [8] and in assay [9] was “inactive” each time. The activity, negative = inhibition in assay [5] is 1.14%.
As for `COC(=O)CCCC(=O)O`, the Potency in assay [1] is above 11.4 µM; in assay [6] it was above 46 µM; in [7], above 9.22 µM. Further, the activity change, negative = inhibition in [2] was 1.55%; in assay [3] it was -7.3% [at 2.29 µM]; in [4], -3.39%. Further, the activity, negative = inhibition in assay [5] was -4.13%. In addition, the Potency result in [8] and in assay [9] was “inactive” in each case.
With `O=C(O)CCSc1ncnc2nc[nH]c12`, the results for the Potency in [1], in [6] and in [7] were above 11.4 µM, above 46 µM and above 9.22 µM, respectively. Also, the activity change, negative = inhibition in assay [2] was 15.6%; in [4], 1.77%. For the same molecule, the Potency result in assay [3], in assay [8] and in [9] was “inactive” in each case. The activity, negative = inhibition in assay [5] was 0.335%.
In the case of `CN(C)CCCn1cnc2cc(Cl)c(Cl)cc21`, the Potency in [1] was above 11.4 µM; in assay [6], above 46 µM; in [7] it was above 9.22 µM. Further, the activity change, negative = inhibition in assay [2] is 1.9%; in assay [3], -20% [at 2.29 µM]; in assay [4], -23.5%. Besides, the activity, negative = inhibition in [5] is 11.7%. The Potency entry in assay [8] and in [9] was “inactive” each time.
Consider `Oc1cc(O)c2c(c1)O[C@@H](c1ccc(O)c(O)c1)[C@H](O[C@@]1(c3cc(O)c(O)c(O)c3)Oc3cc(O)cc(O)c3[C@H](O)[C@@H]1O)C2`, for which the results for the Potency in [1], in assay [6] and in assay [7] were above 11.4 µM, above 46 µM and above 9.22 µM, respectively. In addition, the results for the activity change, negative = inhibition in [2] and in assay [4] were 9.41% and 13.8%, respectively. Further, the Potency entry in assay [3], in assay [8] and in assay [9] was “inactive” each time. Besides, the activity, negative = inhibition in assay [5] is -22.3%.
On to `Cc1cc(C)c2nc3c(c([C@H](O)[C@@H]4CCCCN4)c2c1)CC/C3=C/c1ccc(Cl)cc1`, for which the Potency in [1] is above 11.4 µM; in [6], above 46 µM; in [7], above 9.22 µM. Also, the results for the activity change, negative = inhibition in assay [2] and in assay [4] were 4.75% and -2.24%, respectively. Moreover, the Potency entry in assay [3], in [8] and in assay [9] was “inactive” throughout. For the same molecule, in assay [5], the activity, negative = inhibition is 1.11%.
As for `O=C(O)CNC(=O)c1ccccc1O`, the Potency in [1] was above 11.4 µM; in assay [3], 5.01 µM (active); in assay [6] it was above 46 µM; in assay [7] it was above 9.22 µM. Also, the activity change, negative = inhibition was 6.2% in [2] and 10.4% in assay [4]. Further, the activity, negative = inhibition in [5] was 6.14%. Besides, the Potency result in [8] and in [9] was “inactive” throughout.
